# This is part of a sample that, as a whole, favours compounds with a hit. Of some 83,000 tested, about 20% had one in any assay.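 Single-dose data. Exposure time 48 hours. Values below 10 considered active.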 A number with no mark means an inactive call. Active and inactive are the calls of the source.
# System: NCI/ADR-RES ovarian
# Test: NCI-60 one-dose screen, 48 h (100 = growth as untreated, 0 = no growth, -100 = all killed)
# Details: 10 µM unless noted
row,SMILES,growth
1,O=C(NCCCN1CCOCC1)c1cccc(N2C(=O)/C(=C/c3ccc(F)cc3)SC2=S)c1,98.5%
2,CC(C)NC1CCC(Nc2ccnc3cc(Cl)ccc23)CC1 (centres undefined),108%
3,Fc1ccc(-c2nn(-c3ccccc3)cc2-c2nc3ccccc3o2)cc1,46.9%
4,COc1ccc(C/C(C)=C(/c2ccc(OCCN3CCCCC3)cc2)c2ccc(OC(=O)NCc3ccccc3)cc2)cc1,-75.7% (active)
5,Cn1cc(-c2nonc2-c2c[nH]c3ccc(Br)cc23)c2cc(Br)ccc21,36.6%
6,Cn1c(=O)c2c(nc(NC3=NS(=O)(=O)c4ccccc43)n2CC(=O)N2CCc3ccccc32)n(C)c1=O,91.8%
7,Clc1ccc(Nc2nnc(COc3ccccc3)c3ccccc23)cc1,-1.13% (active)
8,O=[N+]([O-])c1ccc(S(=O)(=O)N2CCN(C3=NS(=O)(=O)c4ccccc4N3c3ccccc3)CC2)cc1,92.9%
9,CCNC(=O)c1[nH]cc(-c2ccccc2)c1-c1cc(OC)c2c(c1OC)OCO2,93%
10,COCCn1c(-c2csc(-c3cn(C)c4ccc(OC)cc34)n2)cc2cccnc21,46.4%
11,S=C(Nc1ccc(-c2nc(N3CCOCC3)c3cccn3n2)cc1)Nc1cccnc1,26.3%
12,COc1cc(CNC(=O)CCCC/C=C/C(C)C)ccc1OCc1nnc(Nc2ccc([N+](=O)[O-])cc2)o1,79.6%
13,N#CC1=C(c2ccc(Cl)cc2)Nc2c(c(-c3ccc(Cl)cc3)nn2-c2ccccc2)C12C(=O)Nc1ccc(Cl)cc12 (centres undefined),52.8%
14,CCOC(=O)/C=C1\S/C(=N\Nc2cc(=O)[nH]c3ccc(Cl)cc23)N(c2ccccc2)C1=O,101%
15,COc1cccc(NC(=O)Cn2cc(CN3CCN(c4ccnc5cc(Cl)ccc45)CC3)nn2)c1,94.7%
16,COc1cc(N2C(=O)[C@H](O)C2c2ccc(SC)cc2)cc(OC)c1OC (some centres undefined),14.2%
17,CSc1nnc(-c2cnn3c2NC(c2ccccc2)C3)n1-c1ccc(C(F)(F)F)cc1 (centres undefined),56%
18,N=C(N)c1ccc(-c2ccc(-c3ccc(F)cc3)o2)o1,22.6%
19,CC1=NN(c2nc(SCC(=O)Nc3nc4ccc(C)cc4s3)nc(-c3ccccc3)c2C#N)C(=O)C1,100%
20,C/C(Nc1ccc(Cl)c(Cl)c1)=C1\CCOC1=O,86.7%

row,SMILES,growth
1,N#Cc1cccc(-c2c(-c3ccc4ccccc4c3)oc3ccccc3c2=O)c1,27.2%
2,CC(C)N1CCN(Cc2ccc3c(NNC(=O)c4ccccc4)nc4cc(F)ccc4n23)CC1,6.16% (active)
3,O=S(=O)(NCCCNc1nccc(-c2c(-c3ccc(F)c(O)c3)nc3occn23)n1)c1ccccc1,118%
4,O=C1NCCC12CCN(c1c(Cl)cncc1-c1ccc(O)cc1)CC2,91.8%
5,Cc1cccnc1NC(=S)Nc1ncccc1C,117%
6,COc1ccc2c3c([nH]c2c1)C(=O)c1nc(C)ccc1C3=O,44.3%
7,CC1Cc2c(Cl)ncnc2N(C)c2ccc(F)cc21 (centres undefined),101%
8,O=C1c2cc(Cl)ccc2S(=O)(=O)c2c(NCCCNCCO)nc3ccccc3c21,40.6%
9,O=C(c1ccc(Cl)cc1)N1CCN(c2ccnc3cc(Cl)ccc23)CC1,87.7%
10,Cc1nnc(NC(=O)c2nc(S(=O)(=O)Cc3ccc(F)cc3)ncc2Cl)s1,93%
11,COc1ccc2[nH]cc(-c3nc(-c4cn(C)c5c(Cl)nccc45)cs3)c2c1,11.1%
12,COc1ccc(/C(C)=C(/c2ccc(OCCCN(C)C)cc2)c2ccc(OC(=O)Cc3ccccc3)cc2)cc1,85.1%
13,CCOc1nc(-c2ccccc2)cc2c(O)c(C(=O)NN)[nH]c(=O)c12,87.9%
14,Cn1c(=O)c2[nH]c(N/N=C/c3ccccc3Br)nc2n(C)c1=O,104%
15,Clc1ccc(Sc2cnc(-c3ccccc3)o2)cc1,108%
16,O=C(Nc1nn(-c2ccc(Cl)cc2Cl)nc1-c1ccccc1)c1ccccc1,106%
17,Cc1ccc(/C=N/Nc2nc(Nc3ccccc3)nc(-n3nc(C)cc3C)n2)cc1,13.1%
18,O=C(Nc1cc(Cl)ccc1O)c1ccc(Nc2ccnc(C(F)(F)F)c2)cc1,35.1%
19,CC(C)(C)c1cc(-c2nc3ccc(N4CCN(S(C)(=O)=O)CC4)cc3[nH]2)cc(C(C)(C)C)c1O,93.1%

# Reference: PubChem BioAssay (NCI)
